This is part of a sample that, as a whole, favours compounds with a hit. Of some 83,000 tested, about 20% had one in any assay.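 Cells were grown in 96-well plates and exposed to the test compound at a single concentration for 48 hours; results are reported as percent growth, with values below 10 considered active.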 Active and inactive are the calls of the source.

For this assay, the system named is NCI/ADR-RES ovarian. The assay can be described thus: NCI-60 one-dose screen, 48 h (100 = growth as untreated, 0 = no growth, -100 = all killed). Particulars: 10 µM unless noted.
Take `O=C(CCCCCCSc1nc(-c2ccc(Cl)cc2)cc(-c2ccc(Cl)cc2)n1)NO`: the growth is 3.91% (active).

Take `O=C1CC(C(F)(F)F)Cc2nc3ccc(Br)cc3cc21` (configuration not stated): the growth is 95.1% (inactive).

On to `COc1ccc(C2NC(=O)C(C#N)c3c2sc2c(F)cccc32)cc1` (configuration not stated), for which the growth was 27.3% (inactive).

`CCCCCn1sc(=O)n(Cc2ccc(CNC(=O)OCc3ccc4cccc(O)c4n3)cc2)c1=O`: the growth is -11.6% (active).

Regarding `O=[N+]([O-])c1cccc(N=NNc2cccc([N+](=O)[O-])c2)c1`, the growth was 94.4% (inactive).

Consider `CCN(CC)CCCOc1ccc2c(c1)O/C(=C\c1cccc(OC)c1)C2=O`, for which the growth is 94.8% (inactive).

With `O=C(OCc1ccc2c(Cl)cc(Cl)c(O)c2n1)N1CCNCC1`, the growth was 9.22% (active).

For the compound `C=CCCCCOc1ccccc1-c1cnc(OCCCCC=C)n1C`, the growth is 30.4% (inactive).

With `CSc1nc(=S)c2nc(SC)n(-c3ccccc3)c2[nH]1`, the growth was 101% (inactive).

Take `CC1Cc2c(Cl)ncnc2N(C)c2ccc(O)cc21` (configuration not stated): the growth is 17.3% (inactive).

Turning to `Nc1nc(Nc2ccccc2)c2ncn(Cc3ccc4c(c3)OCO4)c2n1`, the growth was 9.58% (active).

Turning to `COc1ccc(-c2cc(-c3ccc(Cl)cc3)nc(SCCCCCCC(=O)NO)n2)cc1`, the growth is 2.26% (active).

For the compound `COc1ccc(C(=O)CSc2nccc(Nc3ccc(C(=O)O)cc3)n2)cc1`, the growth is 103% (inactive).

`CC1(C)OC2[C@@H](CNC(=O)NC(=O)NC(=O)CI)O[C@@H](n3cnc4c(NC(=O)Nc5ccccc5)ncnc43)[C@H]2O1` (some centres not stated): the growth is 84.6% (inactive).

Turning to `Cn1cc(-c2noc(-c3cn(C)c4ncc(F)cc34)n2)c2cc(Cl)ccc21`, the growth is 67.9% (inactive).

As to `COCCCNc1nc(NC(=O)c2cc(Br)cc(C(F)(F)F)c2)cc(-c2cccnc2)n1`, the growth was 99.5% (inactive).

As for `O=C(NCCCNC(=O)OCc1ccc2cccc(O)c2n1)OCc1ccc2cccc(O)c2n1`, the growth is 41.5% (inactive).

In the case of `COc1cccc(-c2[nH]c(=S)ncc2C(=O)c2ccccc2)c1`, the growth is 91.8% (inactive).

Regarding `CCN(CCO)CCC(=O)c1ccc([N+](=O)[O-])cc1`, the growth was 102% (inactive).

For `Cc1ccc(N)c(O)c1`, the growth was 92.8% (inactive).

For `CC(C)C1=NOC(=O)C1=Cc1cn(-c2ccccc2)nc1-c1ccc(Br)cc1`, the growth was 101% (inactive).

On to `Cc1cc[n+](CCCCCCCCCC[n+]2ccc(C)cc2)cc1`, for which the growth was 94.3% (inactive).

Take `C[C@@H](NC(=O)[C@@H](CC(=O)N1CCC(N2CCCCC2)CC1)N1C(=O)[C@@H](N2C(=O)OC[C@@H]2c2ccccc2)[C@H]1/C=C/c1cccc(Cl)c1)c1ccccc1`: the growth is 98% (inactive).

As for `C/C=C/C1OC23CCCCC2C(C#N)(C(=N)O3)C1(C#N)C#N` (configuration not stated), the growth was 104% (inactive).

For `CCCOc1ccc(-c2nc(-c3ccc(N)cc3)cs2)cc1`, the growth was 97.9% (inactive).

For `Cc1ccccc1OC(=O)c1cccc(Cl)c1`, the growth is 108% (inactive).

Regarding `CC(C)c1ccc(C(=O)Nc2nc3ccc(O)cc3s2)cc1`, the growth was 25.7% (inactive).

For the compound `COc1cc(-c2nc(SCCC(C)C)nc(Nc3ccc(S(N)(=O)=O)cc3)c2C#N)cc(OC)c1OC`, the growth was 37.6% (inactive).

As to `O=C(CSc1nc2ccc([N+](=O)[O-])cc2[nH]1)Nc1cccc(Cl)c1`, the growth was 25.4% (inactive).

As for `COc1ccc2nc3cc(Cl)ccc3c(Nc3ccc(O)cc3)c2c1`, the growth was 71.2% (inactive).

Turning to `O=C(OCc1ccc2c(Cl)cc(Cl)c(O)c2n1)N1CCN(C(=O)c2cc3cc(F)ccc3[nH]2)CC1`, the growth was 2.35% (active).

On to `COc1ccc(C(C(=O)O)c2ccc(OC)cc2)cc1`, for which the growth is 117% (inactive).

Turning to `O=C1COCCN1c1ccc(NCc2cn(Cc3ccc(F)cc3)c3ccccc23)cc1`, the growth is 72.1% (inactive).

On to `O=C(Nc1cc(-c2cccnc2)nc(NCCCN2CCOCC2)n1)c1cc(Br)cc(C(F)(F)F)c1`, for which the growth is 56.6% (inactive).

Consider `CS(=O)(=O)c1cccnn1`, for which the growth is 96% (inactive).

With `C[C@]12CCc3c(ccc4cc(O)ccc34)[C@@H]1CC[C@H]2O`, the growth is 101% (inactive).

Take `CN(Cc1cccc(C(F)(F)F)c1)C(=O)[C@@H](CC(=O)N1CCC(N2CCCCC2)CC1)N1C(=O)[C@@H](N2C(=O)OC[C@@H]2c2ccccc2)[C@H]1/C=C/c1ccccc1`: the growth was 99.2% (inactive).

Source of the values: PubChem BioAssay (NCI).
